Measured values taken from PubChem BioAssay (Tox21).
“And” between values parts separate entries of the source, which are not always exact repeats. Identical values can stand only once. Records with an inconclusive call do not appear. Some compounds were tested as several samples or in several runs, with calls that do not always agree. The source made the active and inactive calls. Unless noted, calls come from the whole dose curve; as a rule, active = well fitted curve in the direction sought with a large enough effect in the repeat runs; inconclusive = weak or mixed curves; inactive = no such curve, though single readings can be large; an effect the other way counts as inactive or inconclusive.

Experiments:
[1] = qHTS assay to identify small molecule agonists of H2AX - cell viability counter screen (AID 1224847; calls by dose curve; note: nearly all actives have a fitted effect of over 30% in size; note: potency is the fitted concentration of half-maximal effect;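 for activity change, negative = cytotoxicity: wild-type CHO-K1 cells; top concentration of the series differs between compounds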)
Procedure, shortened: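 For this counter screen, overnight-attached CHO-K1 cells received test compounds (15 concentrations, 0.76% DMSO final); 3 hr later at 37C, CellTiter-Glo reagent was added and luminescence recorded after 30 min at room temperature.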

[2] = qHTS RealTime-Glo MT Cell Viability Assay in HEK293 cells - 32 hour (AID 1224868); note: nearly all actives have a fitted effect of over 50% in size; note: potency is the fitted concentration of half-maximal effect; for activity change, negative = cytotoxic: top concentration of the series differs between compounds
Procedure, shortened: (§1)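 Luminescence generated by NanoLuc from substrate produced by living HEK293 cells served as the viability signal. Each value reflects the reading at its stated time point during continuous 40 h compound exposure at 37 C.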

[3] = A CellTox Green Cytotoxicity Assay to monitor cytotoxicity in HEK293 cells - 0 hour (AID 1224869); note: nearly all actives have a fitted effect of over 50% in size
Procedure, shortened: (§2)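 Tox21 screen in HEK293: membrane-impermeant cyanine dye fluoresces on binding dead-cell DNA; compound pinned 5 h post-seeding, plates held at 37 C, signal read repeatedly through 40 h.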

[4] = qHTS RealTime-Glo MT Cell Viability Assay in HepG2 cells - 40 hour (AID 1224870); note: nearly all actives have a fitted effect of over 50% in size
Procedure, shortened: (§3)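 HepG2 cells mixed with RealTime-Glo MT reagents (NanoLuc plus cell-permeant prosubstrate) were seeded at 600 cells/well, incubated 5 h at 37 C/5% CO2, then pinned with compounds in DMSO; nonlytic luminescence tracked viability during 40 h treatment.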

[5] = A CellTox Green Cytotoxicity Assay to monitor cytotoxicity in HEK293 cells - 40 hour (AID 1224871); note: nearly all actives have a fitted effect of over 45% in size
Procedure, shortened: as §2

[6] = qHTS RealTime-Glo MT Cell Viability Assay in HEK293 cells - 40 hour (AID 1224874); conditions: RealTime-Glo luminescence; max response: stronger effect = lower value; note: nearly all actives have a fitted effect of over 50% in size; note: potency is the fitted concentration of half-maximal effect
Procedure, shortened: (§4)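 HEK293 + NanoLuc + prosubstrate, 600 cells/well; 5 h, 37 C/5% CO2; compound 23 nL in DMSO by pintool; 37 C; luminescence read at 0, 8, 16, 24, 32 and 40 h time points.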

[7] = A CellTox Green Cytotoxicity Assay to monitor cytotoxicity in HEK293 cells - 24 hour (AID 1224875); note: series mostly up to about 77 µM; nearly all actives have a fitted effect of over 45% in size
Procedure, shortened: as §2

[8] = A CellTox Green Cytotoxicity Assay to monitor cytotoxicity in HepG2 cells - 16 hour (AID 1224876); note: nearly all actives have a fitted effect of over 45% in size; note: potency is the fitted concentration of half-maximal effect
Procedure, shortened: (§5)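 Measurements at 0, 8, 16, 24, 32 and 40 h of treatment captured CellTox Green fluorescence in HepG2 cells that had been co-plated with reagent and preincubated 5 h at 37 C/5% CO2.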

[9] = qHTS RealTime-Glo MT Cell Viability Assay in HepG2 cells - 32 hour (AID 1224877); note: nearly all actives have a fitted effect of over 55% in size
Procedure, shortened: (§6)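 Tox21 10K library screened in qHTS format on HepG2 cells carrying RealTime-Glo reagents. Compounds were added after a 5 h preincubation, and the luminescent signal from continuous culture was measured repeatedly during 40 h treatment.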

[10] = A CellTox Green Cytotoxicity Assay to monitor cytotoxicity in HepG2 cells - 24 hour (AID 1224878); note: nearly all actives have a fitted effect of over 45% in size; note: potency is the fitted concentration of half-maximal effect
Procedure, shortened: as §5

[11] = A CellTox Green Cytotoxicity Assay to monitor cytotoxicity in HepG2 cells - 40 hour (AID 1224879); note: nearly all actives have a fitted effect of over 40% in size; note: potency is the fitted concentration of half-maximal effect
Procedure, shortened: as §5

[12] = qHTS RealTime-Glo MT Cell Viability Assay in HEK293 cells - 0 hour (AID 1224880)
Procedure, shortened: as §4

[13] = A CellTox Green Cytotoxicity Assay to monitor cytotoxicity in HEK293 cells - 32 hour (AID 1224881); note: nearly all actives have a fitted effect of over 40% in size
Procedure, shortened: as §2

[14] = A CellTox Green Cytotoxicity Assay to monitor cytotoxicity in HepG2 cells - 0 hour (AID 1224882); note: nearly all actives have a fitted effect of over 35% in size
Procedure, shortened: as §5

[15] = A CellTox Green Cytotoxicity Assay to monitor cytotoxicity in HepG2 cells - 32 hour (AID 1224883); note: nearly all actives have a fitted effect of over 50% in size; note: potency is the fitted concentration of half-maximal effect
Procedure, shortened: as §5

[16] = qHTS RealTime-Glo MT Cell Viability Assay in HepG2 cells - 24 hour (AID 1224867); note: nearly all actives have a fitted effect of over 50% in size
Procedure, shortened: as §6

[17] = qHTS RealTime-Glo MT Cell Viability Assay in HepG2 cells - 8 hour (AID 1224873); note: nearly all actives have a fitted effect of over 55% in size
Procedure, shortened: as §3

[18] = qHTS RealTime-Glo MT Cell Viability Assay in HEK293 cells - 16 hour (AID 1224872)
Procedure, shortened: as §1
% is set by controls: 0 for no effect and ±100 for the full control effect.

Cc1cnc(C(=O)NCCc2ccc(S(=O)(=O)NC(=O)NC3CCCCC3)cc2)cn1
inactive: Potency [1] | Potency [2] | outcome [3] | outcome [4] | Potency [5] | max response [6] 11.5% and 10.1% | Potency [7] | Potency [8] | outcome [9] | Potency [10] | Potency [11] | Potency [12] | Potency [13] | outcome [14] | Potency [15]

C#C[C@]1(O)CC[C@H]2[C@@H]3CCC4=CC(=O)CC[C@@H]4[C@H]3CC[C@@]21C
inactive: Potency [1] | outcome [16] | outcome [3] | outcome [4] | Potency [5] | outcome [17] | max response [6] -16% | Potency [8] | outcome [9] | Potency [10] | Potency [11] | Potency [12] | Potency [13] | outcome [14] | Potency [15]

O=[N+]([O-])c1ccc(/C=C/c2ccc([N+](=O)[O-])cc2S(=O)(=O)O)c(S(=O)(=O)O)c1
inactive: Potency [1] | Potency [2] | outcome [3] | outcome [4] | Potency [5] | Potency [18] | outcome [17] | max response [6] 6.57% and 8.56% | Potency [7] | Potency [8] | outcome [9] | Potency [10] | Potency [11] | Potency [12] | Potency [13] | outcome [14] | Potency [15]

CCN(CC)CCCC(C)Nc1ccnc2cc(Cl)ccc12 (centres undefined)
inactive: activity change, negative = cytotoxicity [1] 0.575% [at 14 µM] and -2.97% [at 31.6 µM] | cytotoxicity [3] 0.802% [at 6.97 µM] and -1.16% [at 15.8 µM] | activity change, negative = cytotoxic [4] -2.02% [at 6.97 µM] and -2.98% [at 15.8 µM] | cytotoxicity increase [5] -14.6% [at 6.97 µM] and 9.06% [at 15.8 µM] | max response [6] -13.9% | cytotoxicity increase [8] -7.78% [at 6.97 µM] and 19.1% [at 15.8 µM] | activity change, negative = cytotoxic [9] 11.1% [at 6.97 µM] and -5.44% [at 15.8 µM] | cytotoxicity [10] -7.44% [at 6.97 µM] | cytotoxicity increase [11] -6.76% [at 6.97 µM] and 37% [at 15.8 µM] | activity change, negative = cytotoxicity [12] -2.92% [at 6.97 µM] and -5.73% [at 15.8 µM] | cytotoxicity increase [13] -12.6% [at 6.97 µM] and 3.44% [at 15.8 µM] | cytotoxicity [14] -5% [at 6.97 µM] and 4.14% [at 15.8 µM] | cytotoxicity increase [15] -6.83% [at 6.97 µM]

C=C(C)C(=O)Nc1ccc(Cl)c(Cl)c1
active: Potency [1] 102 µM | Potency [2] 19.7 µM and 21.8 µM | Potency [6] 19.7 µM and 24.4 µM
inactive: outcome [3] | outcome [4] | Potency [5] | outcome [17] | Potency [7] | Potency [8] | outcome [9] | Potency [10] | Potency [11] | Potency [12] | Potency [13] | outcome [14] | Potency [15]

O=C(O)c1ccc2c(c1)C(=O)OC2=O
inactive: Potency [1] | Potency [2] | outcome [3] | outcome [4] | Potency [5] | Potency [18] | max response [6] 5.17% and 0.547% | Potency [7] | Potency [8] | outcome [9] | Potency [10] | Potency [11] | Potency [12] | Potency [13] | outcome [14] | Potency [15]

O=C(OCCOCCOC(=O)c1ccccc1)c1ccccc1
inactive: Potency [1] | outcome [3] | outcome [4] | Potency [5] | outcome [17] | max response [6] -18.1% | Potency [7] | Potency [8] | outcome [9] | Potency [10] | Potency [11] | Potency [12] | Potency [13] | outcome [14] | Potency [15]

COc1ccc(NC(C)=O)cc1N
inactive and 21.9 µM (active): Potency [8]
inactive: Potency [1] | Potency [2] | outcome [3] | outcome [4] | Potency [5] | max response [6] 6.82% and 6.45% | Potency [7] | outcome [9] | Potency [12] | Potency [13] | outcome [14]
inactive and 49 µM (active): Potency [10]
inactive and 43.6 µM (active): Potency [11] | Potency [15]

O=C(O)[C@H](O)[C@@H](O)[C@H](O)[C@H](O)CO
inactive: Potency [1] | outcome [4] | Potency [18] | outcome [17] | max response [6] -0.628% and 0.139% | Potency [8] | outcome [9] | Potency [10] | Potency [11] | Potency [12] | outcome [14] | Potency [15]

Cc1cc(C)c(C)cc1C
inactive: Potency [1] | outcome [16] | outcome [3] | outcome [4] | Potency [5] | max response [6] 0.583% and -29% | Potency [7] | Potency [8] | outcome [9] | Potency [10] | Potency [11] | Potency [12] | Potency [13] | outcome [14] | Potency [15]

CCCCC(CC)COC(=O)CCCCC(=O)OCC(CC)CCCC (centres undefined)
inactive: Potency [1] | Potency [2] | outcome [3] | outcome [4] | Potency [5] | Potency [18] | outcome [17] | max response [6] -6.84% and 6.57% | Potency [7] | Potency [8] | outcome [9] | Potency [10] | Potency [12] | Potency [13] | outcome [14]
inactive and 2.45 µM (active): Potency [11] | Potency [15]

CC(c1cc2ccccc2s1)N(O)C(N)=O (centres undefined)
inactive: Potency [1] | Potency [2] | outcome [3] | outcome [4] | Potency [5] | Potency [18] | outcome [17] | max response [6] -14.9% and -8.57% | Potency [7] | Potency [8] | outcome [9] | Potency [10] | Potency [11] | Potency [12] | Potency [13] | outcome [14] | Potency [15]

O=C1CCC(N2C(=O)c3ccccc3C2=O)C(=O)N1 (centres undefined)
inactive: Potency [1] | Potency [2] | outcome [3] | outcome [4] | Potency [5] | Potency [18] | outcome [17] | max response [6] 7.18% and -6.83% | Potency [8] | outcome [9] | Potency [10] | Potency [11] | Potency [12] | Potency [13] | outcome [14] | Potency [15]
